From PubChem BioAssay
NS1 inh – inhibitors of influenza NS1 protein function; Potency, µM (top dose mostly 46.1 µM), for the others: at the highest dose activity, positive = more growth; hit rate 0.4% among 270,000; AID 2326; calls by dose curve; note: potency is the fitted concentration of half-maximal effect; actives are rising curves; nearly all actives have a fitted effect of over 50% in size
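Growth recovery, yeast-based: influenza A NS1 expressed in S. cerevisiae causes slow growth, and suppressors are detected by OD600. The parent strain without NS1 is used as positive control.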
CHX counter-1 – counter-screen hit for Shiga toxin inhibitors, cycloheximide. max response, %. cell reporter, cycloheximide protein synthesis inhibition counterscreen. hit rate 12% among 300,000; in the data active = max response mostly above about 13%, no sharp cut-off; inactive = mostly below about 14%; note: read at 38.3 µM for the half of the compounds with a filed dose; 0% is about no effect
Shiga inhibitor – blocks Shiga toxin action in Vero cells; Vero cells, Shiga toxin protein synthesis inhibition reporter; inhibition, % at 38.7 µM; hit rate 9.2% among 290,000; in the data active = inhibition mostly above about 28%, no sharp cut-off; inactive = mostly below about 43%; note: 0% is about no effect
Pf growth 48h – P. falciparum growth inhibition at 48 hours (one generation) | P. falciparum luciferase growth in erythrocytes, 48 h | Potency, µM (top dose mostly 28.7 µM), without a hit: top-dose activity change, negative = inhibition, usual class: inhibitors | hit rate 5.9% among 310,000; note: potency is the fitted concentration of half-maximal effect; % is set by controls: 0 for no effect and ±100 for the full control effect
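In quantitative HTS format, infected erythrocytes bearing luciferase-reporter parasites were treated for a single generation at 37 C. Luminescence after adding detection reagent served as the growth measure.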
Giardia FBPA inh – Giardia lamblia aldolase inhibition | A8B2U2 | purified Giardia FBPA | Potency, µM (top dose mostly 59.6 µM), for inactives: at the highest dose activity, negative = inhibition, usual class: inhibitors | hit rate 0.71% among 290,000 | AID 2451; note: potency is the fitted concentration of half-maximal effect; % is set by controls: 0 for no effect and ±100 for the full control effect; nearly all actives have a fitted effect of over 55% in size
Target sequence (A8B2U2 whole entry, looked up): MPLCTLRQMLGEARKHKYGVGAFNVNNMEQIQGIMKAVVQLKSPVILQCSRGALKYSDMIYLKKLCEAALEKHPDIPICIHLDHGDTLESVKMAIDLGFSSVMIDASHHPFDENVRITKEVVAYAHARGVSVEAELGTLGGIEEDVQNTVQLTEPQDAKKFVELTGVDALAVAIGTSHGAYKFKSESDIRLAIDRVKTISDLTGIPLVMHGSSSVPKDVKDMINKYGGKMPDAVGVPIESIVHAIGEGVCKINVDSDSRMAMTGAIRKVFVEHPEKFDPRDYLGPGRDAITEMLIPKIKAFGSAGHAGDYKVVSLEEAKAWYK
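40 nM FBPA preincubated 10 min at RT with compound (up to 57.5 uM final), then substrate plus GAPDH/TPI/NAD/arsenate coupling and diaphorase/resazurin added. Fluorescence read after 20 min at RT, 525/598 nm.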
Pf growth 96h – inhibits malaria parasite growth, 96 h; P. falciparum luciferase reporter growth, 96 h; Potency, µM (titrated, usually from 28.7 µM), for the others: at the highest dose activity change, negative = inhibition, most hits filed as inhibitors; hit rate 6.9% among 320,000; AID 504834; note: potency is the fitted concentration of half-maximal effect; % is set by controls: 0 for no effect and ±100 for the full control effect
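Plates of compound plus infected erythrocytes (2% hematocrit, 0.05% parasitemia final) incubate 96 hours, 37 C, 5% CO2. Detection reagent added; reduced luminescence from the parasites' luciferase reporter flags inhibition.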
CHX counter-2 – counter-screen for Shiga toxin inhibitors: cycloheximide protein synthesis block; shares compounds with Shiga inhibitor; Cycloheximide counterscreen, protein synthesis reporter, Shiga toxin assay; hit rate 3% among 510; Potency, µM (highest dose often 38.3 µM), for inactives: at the top dose activity (activation), usual class: activators; calls by dose curve; note: potency is the fitted concentration of half-maximal effect; 0% is about no effect
Numbers without * were called inactive; ! = not confirmed by another sample. The list is not random: actives were taken first. Their share in the collection is about 21%. Unless noted, calls come from the whole dose curve; as a rule, active = well fitted curve in the direction sought with a large enough effect; inconclusive = small, poorly fitted or top-dose-only effect, or another doubt; inactive = no such curve, though single readings can be large; an effect the other way counts as inactive or inconclusive.

Results for Cc1ccc(O)c([C@H](CCN(C(C)C)C(C)C)c2ccccc2)c1 ?
NS1 inh: 15.2%; CHX counter-1: -0.5; Shiga inhibitor: 48.4*!; Pf growth 48h: 1.69µM*; Giardia FBPA inh: 26.6%; Pf growth 96h: -5.7%; CHX counter-2: -2.0%

Results for CCCCC(=O)Nc1cccc(C(=O)N/N=C/c2ccc(OC)cc2OC)c1 ?
NS1 inh: -15.3%; CHX counter-1: 1.1; Shiga inhibitor: -1.8; Pf growth 48h: 8.7%; Giardia FBPA inh: 1.3%; Pf growth 96h: -5.3%

Results for Cc1cnc(NC(=O)c2ccc(-c3nc4ccccc4s3)o2)s1 ?
NS1 inh: -12.2%; CHX counter-1: 10.6; Shiga inhibitor: 59.6*; Pf growth 48h: 0.0%; Giardia FBPA inh: 4.1%; Pf growth 96h: 11.3%; CHX counter-2: inconclusive

How did COC(=O)Cc1cc(=O)[nH]c(/N=C(\N)Nc2ccc(C)cc2)n1 do in these assays?
NS1 inh: 4.2%; CHX counter-1: -2.8; Shiga inhibitor: -3.6; Giardia FBPA inh: -5.7%; Pf growth 96h: 79.1%

How did O=C(c1cccs1)N1CCCC(c2nc3c(nnn3Cc3ccc(F)cc3)c(=O)[nH]2)C1 (stereo unspecified) do in these assays?
NS1 inh: inconclusive; CHX counter-1: -2.1; Shiga inhibitor: 0.8; Pf growth 48h: inconclusive; Giardia FBPA inh: 5.4%; Pf growth 96h: 0.0%

What do the screens show for `CCCOP(=O)(OCCC)c1nc(-c2ccccc2)oc1NCc1ccccc1`?
NS1 inh: -19.5%; CHX counter-1: 4.0; Shiga inhibitor: 20.3*; Pf growth 48h: 5.86µM*; Giardia FBPA inh: 3.5%; Pf growth 96h: 3.7µM*; CHX counter-2: 0.9%

What do the screens show for `COc1ccc(N(C(=O)c2csnn2)C(C(=O)NC2CCCC2)c2cccs2)cc1` (stereo unspecified)?
NS1 inh: -0.7%; CHX counter-1: -6.2; Shiga inhibitor: 56.4*; Pf growth 48h: -8.7%; Pf growth 96h: 1.47µM*; CHX counter-2: -3.7%

What do the screens show for `CCCC[C@@H]1C[C@H]1[C@@H](NC(=O)c1ccco1)c1ccc(Cl)cc1`?
NS1 inh: -77.2%; CHX counter-1: 11.8; Shiga inhibitor: 83.9*; Pf growth 48h: inconclusive; Giardia FBPA inh: 2.7%; Pf growth 96h: inconclusive; CHX counter-2: 2.0%

What do the screens show for `O=C(c1ccccn1)c1ccc2ccccc2n1`?
NS1 inh: 2.4%; CHX counter-1: 10.0; Shiga inhibitor: 56.1*; Pf growth 48h: 11.9%; Giardia FBPA inh: -1.3%; Pf growth 96h: 29.3%; CHX counter-2: -1.4%

How did c1ccc2c(c1)[nH]c1c(NCC3CCCO3)ncnc12 (stereo unspecified) do in these assays?
NS1 inh: -5.2%; CHX counter-1: -4.0; Shiga inhibitor: -5.4; Pf growth 48h: inconclusive; Giardia FBPA inh: -5.6%; Pf growth 96h: inconclusive

Results for CN(C(=O)c1ccc2c(=O)n3c(nc2c1)CCCCC3)c1ccccc1 ?
NS1 inh: -2.0%; CHX counter-1: 13.4; Shiga inhibitor: active; Pf growth 48h: -29.8%; Giardia FBPA inh: 8.5%; Pf growth 96h: -15.6%; CHX counter-2: 4.0%

How did CCOc1ccc(CN(C)C(=O)CNC(=O)c2ccc3ccccc3c2)cc1OC do in these assays?
NS1 inh: -7.4%; CHX counter-1: 2.2; Shiga inhibitor: -5.9; Pf growth 48h: -26.1%; Giardia FBPA inh: 7.1%; Pf growth 96h: -17.1%

How did COc1cc(-n2nnnc2SC)c(OC)cc1Cl do in these assays?
NS1 inh: 1.7%; CHX counter-1: 9.6; Shiga inhibitor: 47.2*; Pf growth 48h: -6.3%; Giardia FBPA inh: 6.4%; Pf growth 96h: -6.2%; CHX counter-2: -1.2%

How did CN1CCN(C(=O)CN(C)S(=O)(=O)c2ccc(F)cc2)CC1 do in these assays?
NS1 inh: 6.7%; CHX counter-1: -2.9; Shiga inhibitor: 37.6*; Pf growth 48h: 7.1%; Giardia FBPA inh: -2.3%; Pf growth 96h: 9.8%; CHX counter-2: -0.5%

What do the screens show for `COC(=O)c1ccc(=O)n(CC(=O)c2ccc(Cl)cc2)c1`?
NS1 inh: -1.8%; CHX counter-1: 6.3; Shiga inhibitor: 28.5; Pf growth 48h: 20.9%; Giardia FBPA inh: 3.8%; Pf growth 96h: 40.6%

How did Cc1csc(SCC(=O)Nc2ncc(Cl)c(C)c2Cl)n1 do in these assays?
NS1 inh: -2.6%; CHX counter-1: 9.3; Shiga inhibitor: 21.3*; Pf growth 48h: 3.1%; Giardia FBPA inh: 12.1%; Pf growth 96h: 0.0%; CHX counter-2: 0.5%

Results for CCOC(=O)CN1NC2(CCC(C(C)(C)C)CC2)NC1=S (stereo unspecified) ?
NS1 inh: 1.7%; CHX counter-1: 7.9; Shiga inhibitor: -20.6; Pf growth 48h: -1.3%; Giardia FBPA inh: inconclusive; Pf growth 96h: 59.1%

Results for CCOC(=O)c1c(NC(=S)NCC2CCCO2)sc(C)c1C (stereo unspecified) ?
CHX counter-1: -1.2; Shiga inhibitor: -10.9; Pf growth 48h: 21.2%; Giardia FBPA inh: -12.8%; Pf growth 96h: 49.8%

Results for COc1ccc(N(CC(=O)Nc2ccc(Cl)cc2)S(=O)(=O)c2c(C)n[nH]c2C)cc1 ?
NS1 inh: 4.9%; CHX counter-1: -2.3; Shiga inhibitor: 23.9*; Pf growth 48h: inconclusive; Giardia FBPA inh: 2.5%; Pf growth 96h: -26.6%; CHX counter-2: 3.5%

How did COc1ccccc1-n1nnnc1SCc1ccccc1 do in these assays?
NS1 inh: -37.4%; CHX counter-1: -1.5; Shiga inhibitor: 5.0; Pf growth 48h: inconclusive; Giardia FBPA inh: -13.7%; Pf growth 96h: inconclusive

How did C[C@H](NC(=O)c1ccc2ccccc2c1)C(=O)N1CCC2(CC1)NCCc1[nH]cnc12 do in these assays?
NS1 inh: -5.7%; CHX counter-1: -3.5; Shiga inhibitor: 8.3; Pf growth 48h: -2.6%; Pf growth 96h: 22.3%

What do the screens show for `Cc1cccc(N2CCN(C(=O)Cc3ccc(Br)cc3)CC2)c1C`?
NS1 inh: -9.2%; CHX counter-1: 18.7; Shiga inhibitor: 65.7*; Pf growth 48h: -12.1%; Giardia FBPA inh: 8.6%; Pf growth 96h: -5.5%; CHX counter-2: inconclusive

Results for CNC(=O)Oc1ccc2ncccc2c1 ?
NS1 inh: -24.4%; CHX counter-1: -7.0; Shiga inhibitor: -17.9; Pf growth 48h: -13.1%; Giardia FBPA inh: -2.0%; Pf growth 96h: -4.6%

Results for CC1(C)Cc2c(cnn2-c2ccccc2)C(NC(=O)CCN2CCCCO2)C1 (stereo unspecified) ?
NS1 inh: 5.4%; CHX counter-1: 4.2; Shiga inhibitor: 25.8*; Pf growth 48h: -13.9%; Pf growth 96h: inconclusive; CHX counter-2: 1.0%

How did O=C(Nc1nnc(Cc2ccccc2)s1)c1cccnc1 do in these assays?
NS1 inh: -2.9%; CHX counter-1: -2.2; Shiga inhibitor: 58.9*; Pf growth 48h: 40.4%; Giardia FBPA inh: 0.5%; Pf growth 96h: 160.5%; CHX counter-2: -1.0%

What do the screens show for `CN(C)c1ccc(C(=O)NCc2ccc3c(c2)CCO3)cc1`?
NS1 inh: -1.9%; CHX counter-1: 2.3; Shiga inhibitor: 55.1*; Pf growth 48h: 40.0%; Giardia FBPA inh: -2.3%; Pf growth 96h: 46.2%; CHX counter-2: 6.9%
